Reference: publication PMC11006913
Numbering of substitutions follows the chain as printed.

Legend:
Assay in all cases: PBM; 200 nM protein, PBS
Conditions in all cases: dsDNA, one strand shown
VENTX [1] = target: T1, VENTX (Homo sapiens, UniProt O95231 78-163, R121Q)
T1 sequence: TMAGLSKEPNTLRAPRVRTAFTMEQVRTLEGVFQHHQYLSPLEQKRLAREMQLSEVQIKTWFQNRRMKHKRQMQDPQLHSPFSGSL

HOXB9 [2] = target: HOXB9 (Homo sapiens, UniProt P17482 171-250, T197M)
HOXA4 [3] = target: HOXA4 (Homo sapiens, UniProt Q00056 201-287, W262R)
HOXC9 [4] = target: HOXC9 (Homo sapiens, UniProt P31274 178-260, K195R)
VENTX [5] = target: T2, VENTX (Homo sapiens, UniProt O95231 78-163)
T2 sequence: T1 sequence with Q44R

HOXA7 [6] = target: HOXA7 (Homo sapiens, UniProt P31268 116-202)
VENTX [7] = target: T3, VENTX (Homo sapiens, UniProt O95231 78-163, Y115F)
T3 sequence: T1 sequence with Y38F, Q44R

HOXB6 [8] = target: HOXB6 (Homo sapiens, UniProt P17509 132-218, K202E)
HOXA2 [9] = target: HOXA2 (Homo sapiens, UniProt O43364 129-215, R185T)
HOXA4 [10] = target: HOXA4 (Homo sapiens, UniProt Q00056 201-287, R217L)
HOXB9 [11] = target: HOXB9 (Homo sapiens, UniProt P17482 171-250)
HOXC9 [12] = target: HOXC9 (Homo sapiens, UniProt P31274 178-260)
HOXC9 [13] = target: HOXC9 (Homo sapiens, UniProt P31274 178-260, R193K)
HOXA2 [14] = target: HOXA2 (Homo sapiens, UniProt O43364 129-215, R185K)
HOXA4 [15] = target: HOXA4 (Homo sapiens, UniProt Q00056 201-287)
HOXC10 = HOXC10 (Homo sapiens, UniProt Q9NYD6 254-340, K271E)
HOXB9 [16] = target: HOXB9 (Homo sapiens, UniProt P17482 171-250, R186Q)
HOXC9 [17] = target: HOXC9 (Homo sapiens, UniProt P31274 178-260, R222W)
HOXA2 [18] = target: HOXA2 (Homo sapiens, UniProt O43364 129-215, Y150S)
HOXA7 [19] = target: HOXA7 (Homo sapiens, UniProt P31268 116-202, W177C)
HOXA4 [20] = target: HOXA4 (Homo sapiens, UniProt Q00056 201-287, W262F)
HOXA2 [21] = target: HOXA2 (Homo sapiens, UniProt O43364 129-215)
HOXB6 [22] = target: HOXB6 (Homo sapiens, UniProt P17509 132-218)
ALX4 [23] = target: ALX4 (Homo sapiens, UniProt Q9H161 200-286)
ALX4 [24] = target: ALX4 (Homo sapiens, UniProt Q9H161 200-286, Q225E)
NKX2-6 [25] = target: T4, NKX2-6 (Homo sapiens, UniProt A6NCS4 118-204)
T4 sequence: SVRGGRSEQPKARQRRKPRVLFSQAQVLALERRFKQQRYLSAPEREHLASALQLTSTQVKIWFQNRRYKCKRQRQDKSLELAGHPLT

NKX2-6 [26] = target: T5, NKX2-6 (Homo sapiens, UniProt A6NCS4 118-204, F151L)
T5 sequence: T4 sequence with F34L

HOXC9 (Homo sapiens, UniProt P31274 178-260, K195R), sequence (P31274 178-260 K195R): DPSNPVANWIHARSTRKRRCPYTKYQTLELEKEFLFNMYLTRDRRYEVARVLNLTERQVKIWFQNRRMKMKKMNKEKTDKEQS
HOXC9 (Homo sapiens, UniProt P31274 178-260, R193K), sequence (P31274 178-260 R193K): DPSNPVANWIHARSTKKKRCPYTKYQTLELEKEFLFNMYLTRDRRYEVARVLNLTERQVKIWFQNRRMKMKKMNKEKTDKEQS
HOXC9 (Homo sapiens, UniProt P31274 178-260), sequence (P31274 178-260): as the sequence (P31274 178-260 R193K) above, with K16R counted along it
HOXC9 (Homo sapiens, UniProt P31274 178-260, R222W), sequence (P31274 178-260 R222W): as the sequence (P31274 178-260 R193K) above, with K16R, R45W counted along it
HOXA4 (Homo sapiens, UniProt Q00056 201-287, R217L), sequence (Q00056 201-287 R217L): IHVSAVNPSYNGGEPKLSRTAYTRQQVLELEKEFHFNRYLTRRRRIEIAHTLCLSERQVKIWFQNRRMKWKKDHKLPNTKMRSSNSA
HOXA4 (Homo sapiens, UniProt Q00056 201-287), sequence (Q00056 201-287): as the sequence (Q00056 201-287 R217L) above, with L17R counted along it
HOXB9 (Homo sapiens, UniProt P17482 171-250), sequence (P17482 171-250): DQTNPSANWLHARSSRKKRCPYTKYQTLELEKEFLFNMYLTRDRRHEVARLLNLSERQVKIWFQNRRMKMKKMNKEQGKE
HOXB9 (Homo sapiens, UniProt P17482 171-250, R186Q), sequence (P17482 171-250 R186Q): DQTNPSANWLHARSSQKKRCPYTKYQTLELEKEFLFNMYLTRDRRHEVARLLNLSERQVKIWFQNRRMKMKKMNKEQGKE
HOXB9 (Homo sapiens, UniProt P17482 171-250, T197M), sequence (P17482 171-250 T197M): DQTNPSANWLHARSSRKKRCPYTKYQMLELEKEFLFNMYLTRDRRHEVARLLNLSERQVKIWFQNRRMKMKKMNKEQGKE
HOXA4 (Homo sapiens, UniProt Q00056 201-287, W262F), sequence (Q00056 201-287 W262F): as the sequence (Q00056 201-287 R217L) above, with L17R, W62F counted along it
HOXA4 (Homo sapiens, UniProt Q00056 201-287, W262R), sequence (Q00056 201-287 W262R): as the sequence (Q00056 201-287 R217L) above, with L17R, W62R counted along it
HOXB6 (Homo sapiens, UniProt P17509 132-218, K202E), sequence (P17509 132-218 K202E): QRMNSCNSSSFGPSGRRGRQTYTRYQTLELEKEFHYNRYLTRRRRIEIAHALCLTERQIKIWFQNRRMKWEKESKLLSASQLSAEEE
HOXA2 (Homo sapiens, UniProt O43364 129-215, R185T), sequence (O43364 129-215 R185T): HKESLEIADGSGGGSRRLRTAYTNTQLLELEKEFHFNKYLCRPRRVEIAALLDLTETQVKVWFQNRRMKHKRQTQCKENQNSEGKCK
HOXC10, sequence (Q9NYD6 254-340 K271E): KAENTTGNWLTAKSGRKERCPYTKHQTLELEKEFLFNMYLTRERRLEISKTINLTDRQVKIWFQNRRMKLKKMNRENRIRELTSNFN
HOXA2 (Homo sapiens, UniProt O43364 129-215, Y150S), sequence (O43364 129-215 Y150S): as the sequence (O43364 129-215 R185T) above, with Y22S, T57R counted along it
ALX4 (Homo sapiens, UniProt Q9H161 200-286, Q225E), sequence (Q9H161 200-286 Q225E): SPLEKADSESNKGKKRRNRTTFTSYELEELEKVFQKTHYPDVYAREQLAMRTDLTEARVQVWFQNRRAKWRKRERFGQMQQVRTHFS
HOXA7 (Homo sapiens, UniProt P31268 116-202), sequence (P31268 116-202): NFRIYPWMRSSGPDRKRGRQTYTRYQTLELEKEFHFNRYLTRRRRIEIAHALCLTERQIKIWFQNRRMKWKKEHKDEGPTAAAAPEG
HOXB6 (Homo sapiens, UniProt P17509 132-218), sequence (P17509 132-218): as the sequence (P17509 132-218 K202E) above, with E71K counted along it
ALX4 (Homo sapiens, UniProt Q9H161 200-286), sequence (Q9H161 200-286): as the sequence (Q9H161 200-286 Q225E) above, with E26Q counted along it
HOXA7 (Homo sapiens, UniProt P31268 116-202, W177C), sequence (P31268 116-202 W177C): as the sequence (P31268 116-202) above, with W62C counted along it
HOXA2 (Homo sapiens, UniProt O43364 129-215, R185K), sequence (O43364 129-215 R185K): as the sequence (O43364 129-215 R185T) above, with T57K counted along it
HOXA2 (Homo sapiens, UniProt O43364 129-215), sequence (O43364 129-215): as the sequence (O43364 129-215 R185T) above, with T57R counted along it

With CCATTAAC the binding signal (VENTX [1]) was 12.1 upbm affinity estimate (log intensity, higher = more binding, comparable within an allelic series), the binding signal (HOXB9 [2]) was 9.99 upbm affinity estimate (log intensity, higher = more binding, comparable within an allelic series) and the binding signal (HOXA4 [3]) was 10.6 upbm affinity estimate (log intensity, higher = more binding, comparable within an allelic series). For the same sequence, the binding signal (HOXC9 [4]) was 12.7 upbm affinity estimate (log intensity, higher = more binding, comparable within an allelic series), the binding signal (VENTX [5]) was 12.6 upbm affinity estimate (log intensity, higher = more binding, comparable within an allelic series) and the binding signal (HOXA7 [6]) was 11.5 upbm affinity estimate (log intensity, higher = more binding, comparable within an allelic series). The binding signal (VENTX [7]) was 11.7 upbm affinity estimate (log intensity, higher = more binding, comparable within an allelic series), the binding signal (HOXB6 [8]) was 10.1 upbm affinity estimate (log intensity, higher = more binding, comparable within an allelic series) and the binding signal (HOXA2 [9]) was 12.1 upbm affinity estimate (log intensity, higher = more binding, comparable within an allelic series). For the same sequence, the binding signal (HOXA4 [10]) was 12 upbm affinity estimate (log intensity, higher = more binding, comparable within an allelic series), the binding signal (HOXB9 [11]) was 11.7 upbm affinity estimate (log intensity, higher = more binding, comparable within an allelic series) and the binding signal (HOXC9 [12]) was 12.7 upbm affinity estimate (log intensity, higher = more binding, comparable within an allelic series). For the same sequence, the binding signal (HOXC9 [13]) was 12.7 upbm affinity estimate (log intensity, higher = more binding, comparable within an allelic series), the binding signal (HOXA2 [14]) was 13.1 upbm affinity estimate (log intensity, higher = more binding, comparable within an allelic series) and the binding signal (HOXA4 [15]) was 13.8 upbm affinity estimate (log intensity, higher = more binding, comparable within an allelic series). For the same sequence, the binding signal (HOXC10) was 11.9 upbm affinity estimate (log intensity, higher = more binding, comparable within an allelic series), the binding signal (HOXB9 [16]) was 11.6 upbm affinity estimate (log intensity, higher = more binding, comparable within an allelic series) and the binding signal (HOXC9 [17]) was 11 upbm affinity estimate (log intensity, higher = more binding, comparable within an allelic series). For the same sequence, the binding signal (HOXA2 [18]) was 10.7 upbm affinity estimate (log intensity, higher = more binding, comparable within an allelic series), the binding signal (HOXA7 [19]) was 8.86 upbm affinity estimate (log intensity, higher = more binding, comparable within an allelic series) and the binding signal (HOXA4 [20]) was 11.5 upbm affinity estimate (log intensity, higher = more binding, comparable within an allelic series). The binding signal (HOXA2 [21]) was 12 upbm affinity estimate (log intensity, higher = more binding, comparable within an allelic series) and the binding signal (HOXB6 [22]) was 12 upbm affinity estimate (log intensity, higher = more binding, comparable within an allelic series).
In the case of CCCCATGC, the binding signal (VENTX [1]) is reported as 8.07 upbm affinity estimate (log intensity, higher = more binding, comparable within an allelic series), the binding signal (HOXC9 [4]) is reported as 9.5 upbm affinity estimate (log intensity, higher = more binding, comparable within an allelic series) and the binding signal (VENTX [5]) is reported as 8.26 upbm affinity estimate (log intensity, higher = more binding, comparable within an allelic series). The binding signal (VENTX [7]) was 8.2 upbm affinity estimate (log intensity, higher = more binding, comparable within an allelic series), the binding signal (HOXC9 [12]) was 9.6 upbm affinity estimate (log intensity, higher = more binding, comparable within an allelic series) and the binding signal (HOXC9 [13]) was 9.46 upbm affinity estimate (log intensity, higher = more binding, comparable within an allelic series). For the same sequence, the binding signal (HOXC9 [17]) was 9.63 upbm affinity estimate (log intensity, higher = more binding, comparable within an allelic series).
CGGAGGGA was tested, and the binding signal (VENTX [1]) was 8.11 upbm affinity estimate (log intensity, higher = more binding, comparable within an allelic series), the binding signal (HOXA4 [3]) was 9.84 upbm affinity estimate (log intensity, higher = more binding, comparable within an allelic series) and the binding signal (HOXC9 [4]) was 9.42 upbm affinity estimate (log intensity, higher = more binding, comparable within an allelic series). For the same sequence, the binding signal (VENTX [5]) was 7.97 upbm affinity estimate (log intensity, higher = more binding, comparable within an allelic series), the binding signal (ALX4 [23]) was 7.87 upbm affinity estimate (log intensity, higher = more binding, comparable within an allelic series) and the binding signal (VENTX [7]) was 8.17 upbm affinity estimate (log intensity, higher = more binding, comparable within an allelic series). For the same sequence, the binding signal (ALX4 [24]) was 8.03 upbm affinity estimate (log intensity, higher = more binding, comparable within an allelic series), the binding signal (HOXA4 [10]) was 9.72 upbm affinity estimate (log intensity, higher = more binding, comparable within an allelic series) and the binding signal (HOXC9 [12]) was 9.45 upbm affinity estimate (log intensity, higher = more binding, comparable within an allelic series). For the same sequence, the binding signal (NKX2-6 [25]) was 9.02 upbm affinity estimate (log intensity, higher = more binding, comparable within an allelic series), the binding signal (HOXC9 [13]) was 9.42 upbm affinity estimate (log intensity, higher = more binding, comparable within an allelic series) and the binding signal (HOXA4 [15]) was 9.76 upbm affinity estimate (log intensity, higher = more binding, comparable within an allelic series). The binding signal (NKX2-6 [26]) was 9.3 upbm affinity estimate (log intensity, higher = more binding, comparable within an allelic series), the binding signal (HOXC9 [17]) was 9.69 upbm affinity estimate (log intensity, higher = more binding, comparable within an allelic series) and the binding signal (HOXA4 [20]) was 9.79 upbm affinity estimate (log intensity, higher = more binding, comparable within an allelic series).
In the case of CGATTACC, the binding signal (VENTX [1]) is reported as 10.2 upbm affinity estimate (log intensity, higher = more binding, comparable within an allelic series).
With CTCCCGAG the binding signal (VENTX [1]) was 8.03 upbm affinity estimate (log intensity, higher = more binding, comparable within an allelic series), the binding signal (HOXB9 [2]) was 8.41 upbm affinity estimate (log intensity, higher = more binding, comparable within an allelic series) and the binding signal (VENTX [5]) was 8.1 upbm affinity estimate (log intensity, higher = more binding, comparable within an allelic series). For the same sequence, the binding signal (VENTX [7]) was 8.07 upbm affinity estimate (log intensity, higher = more binding, comparable within an allelic series), the binding signal (HOXB9 [11]) was 8.42 upbm affinity estimate (log intensity, higher = more binding, comparable within an allelic series) and the binding signal (HOXB9 [16]) was 8.44 upbm affinity estimate (log intensity, higher = more binding, comparable within an allelic series).
